# Tau FP inhib – inhibitors of human tau fibril formation | Potency, µM (top dose mostly 57.7 µM), without a hit: top-dose activity, negative = inhibition, usual class: inhibitors | P10636 | K18 P301L tau heparin fibrillization, Alexa594 FP, 6 h | 280,000 tested, 0.39% active; further: potency means the concentration at half of the fitted maximal effect; nearly all actives have a fitted effect of over 55% in size
# Target sequence (P10636 561-689 P618L limits assumed): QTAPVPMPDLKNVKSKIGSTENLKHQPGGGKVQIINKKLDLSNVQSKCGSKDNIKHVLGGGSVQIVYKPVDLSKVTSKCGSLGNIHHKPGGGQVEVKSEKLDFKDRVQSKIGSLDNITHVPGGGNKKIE
#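 Human tau K18 […] P301L fragment, 15 uM unlabeled plus 0.24 uM Alexa 594-labeled tau (final), with compound and 20 uM heparin in 100 mM sodium acetate pH 7; 6 hr at 37 C, then Alexa 594 FP read.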
# Sfp PPTase inh – Sfp phosphopantetheinyl transferase inhibition; Biochemical Sfp PPTase activity, qHTS; Potency, µM, for inactives: largest response in the series, negative = inhibition, usual class: inhibitors; 310,000 tested, 3.5% active;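 further: the enzyme is Sfp with the accession as filed and its product quenches rhodamine fluorescence; potency means the concentration at half of the fitted maximal effect; 0% = enzyme reaction without inhibitor and -100% = no enzyme wells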
#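 Sfp 15 nM + cpd, 15 min RT; start w/ rhodamine-CoA 5 uM, BHQ-2-YbbR 12.5 uM (final); 50 mM Hepes pH 7.6, 10 mM MgCl2, 0.01% NP-40, 0.01% BSA; read 525/598 nm at 0 and 30 min.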
# Coupling enz – inhibits coupling enzyme system, counter-screen for aldolase hits | activity change, negative = inhibition, % at 58.2 µM, hits read low | AID 2472 | 290,000 tested, 0.67% active | coupling enzyme system counterscreen, AmpLite Red fluorescence; in the data active means activity change below about -30%
#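 Activity here indicates interference with the coupling reaction, not aldolase inhibition. Compounds at 57.5 uM final met coupling enzymes for 10 min at RT; substrate and AmpLite Red detection followed, with a 525/598 nm fluorescence read after 20 min.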
# JMJD2E inh – inhibitors of human JMJD2E histone demethylase. B2RXH2. JMJD2E catalytic domain, FDH-coupled NADH fluorescence (FDH is formaldehyde dehydrogenase). Potency, µM (titrated, usually from 57.1 µM), inactives show top-dose activity change, negative = inhibition, hits mostly inhibitors. 230,000 tested, 1.6% active. AID 2147; active means well fitted inhibition curve with a large enough effect, not every such curve was filed as active; inconclusive means small, poorly fitted or top-dose-only effect, or another doubt; inactive means no such curve, though single readings can be large or run the other way;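 further: potency means the concentration at half of the fitted maximal effect; 0% = wells with enzyme and -100% = buffer wells without enzyme; nearly all actives have a fitted effect of over 50% in size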
# Target sequence (B2RXH2 1-337 limits assumed): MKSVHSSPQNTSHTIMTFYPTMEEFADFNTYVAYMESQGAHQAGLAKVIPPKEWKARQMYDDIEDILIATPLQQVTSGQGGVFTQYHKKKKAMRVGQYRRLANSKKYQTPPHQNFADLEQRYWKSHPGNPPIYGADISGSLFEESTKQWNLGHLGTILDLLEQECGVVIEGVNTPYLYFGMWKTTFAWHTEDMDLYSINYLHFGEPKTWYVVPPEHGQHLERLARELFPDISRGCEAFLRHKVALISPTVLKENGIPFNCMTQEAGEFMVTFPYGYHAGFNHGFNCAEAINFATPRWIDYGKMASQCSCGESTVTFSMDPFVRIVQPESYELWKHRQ
# Tau fluor counter – counter-screen for tau fibril formation inhibitors. Potency, µM (top dose mostly 57.7 µM), inactives show at the top dose activity change, negative = decrease. tau K18 P301L Alexa594 fluorescence, heparin fibrillization. 280,000 tested, 0.93% active; further: potency means the concentration at half of the fitted maximal effect; nearly all actives have a fitted effect of over 55% in size
#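 Human K18 P301L tau (15 uM unlabeled plus 0.24 uM Alexa 594-labeled, final) in 100 mM sodium acetate pH 7 was mixed with compound and 20 uM heparin and incubated 6 hr at 37 C.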
# Tau ThT inhib – tau fibrillization inhibition (ThT binding) | recombinant tau K18 P301L, heparin-induced fibrillization, ThT fluorescence | Potency, µM (top dose mostly 57.4 µM), for inactives: top-dose activity, negative = inhibition, most hits filed as inhibitors | 270,000 tested, 2.1% active | AID 1460; further: potency means the concentration at half of the fitted maximal effect; nearly all actives have a fitted effect of over 55% in size
#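 Fibril formation assay: tau K18 P301L at 15 uM with trace Alexa 594 label, heparin inducer 20 uM, pH 7 sodium acetate buffer, 37 C for 6 hr; endpoint ThT signal.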
# Numbers without * were called inactive; ? = inconclusive; . = no result given; ! = not active in a repeat; [ ] = another dose, or the depositor's remark. Only some compounds are listed: those with a hit (about 5.3% of all), similar ones and a draw of the others. Unless noted, the call rests on the fitted dose curve; in most records, active means well fitted curve in the direction sought with a large enough effect; inconclusive means small, poorly fitted or top-dose-only effect, or another doubt; inactive means no such curve, though single readings can be large; an effect the other way counts as inactive or inconclusive. Unless noted, on the % scale 0 is the no-effect control and ±100 the full control effect.
SMILES,Tau FP inhib,Sfp PPTase inh,Coupling enz,JMJD2E inh,Tau fluor counter,Tau ThT inhib
O=[N+]([O-])c1ccc(C=Nc2ccc(Cl)c([N+](=O)[O-])c2)s1,-6%,-5%,-34*,14µM*,-17%,?
Cc1c(C(=O)Nc2ccc3c(c2)OCCO3)cnn1C,.,10%,-4,.,.,.
CCOc1cc(Br)c(Br)c(C=Nc2ccc(NC(C)=O)cc2)c1O,-3%,4%,3,1%,-12%,6.3µM*
Cc1ccccc1OC(=O)CSc1nnc(-c2ccc(F)cc2)o1,-8%,.,.,.,0%,3%
O=C(NCC1CCN(Cc2ccc(F)cc2)CC1)c1cc2ccc3cccnc3c2[nH]1,-7%,.,.,.,-18%,-2%
O=C(Cn1c(=O)c2cccn2c2ccccc21)NCCc1ccc(Cl)cc1,.,6%,.,.,.,.
Cc1ccccc1/C=N/Nc1nc2ccccc2[nH]1,5%,?,0,-18%,?,?
O=C(CN1c2ccccc2Sc2ccccc21)NNC(=S)Nc1ccc(Cl)cc1Cl,15%,11%,2,14%,10µM*[quencher],?
CCN1CCN(C(=O)C(C)Nc2cc(Cl)c(OC)cc2OC)CC1 (stereo not given),?,-7%,-43*,?,-21%,?
Cc1ccc(CNc2ncnc3onc(C)c23)cc1,4%,.,.,.,-3%,-5%
Cc1cc(NCc2ccccc2)n2ncc(-c3ccccc3)c2n1,.,-3%,-2,.,.,.
Cc1cc(/C=N/NC(=O)C(O)(c2ccccc2)c2ccccc2)c(C)n1-c1cccc(C(=O)O)c1,0%,40µM*,-17,?,3%,?
COc1ccc(NC(=O)c2c(NCc3cccs3)sc3c2CCCCC3)c(OC)c1,?,.,.,.,?,25µM*
NCC[C@H](O)C(=O)N[C@H]1C[C@@H](N)[C@@H](O[C@H]2O[C@@H](CN)[C@@H](O)[C@@H](O)[C@@H]2O)[C@@H](O)[C@@H]1O[C@H]1O[C@@H](CO)[C@@H](O)[C@@H](N)[C@@H]1O,.,23%,1,25%[25.5 µM],.,.
O=C(/C=C/c1ccccc1Cl)c1ccccc(=O)c1O,?,45µM*,2,14µM*,-25%,14µM*
O=C(O)c1ccc(N/N=C/c2ccc(-c3cc(Cl)ccc3Cl)o2)cc1,-1%[0.0958 µM],-26%,10,?,10%[0.0958 µM],.
Cc1cc(C)c(NC(=O)CSc2nnc(-c3ccncc3)n2Cc2ccco2)c(Cl)c1,-7%,20µM*,2,-1%,-5%,-14%
CC(C)(C)c1ccc(NC(=O)c2ccsc2)cc1,-8%,79µM*,-21,0%,-30%,-24%
COc1cccc(/C=C2/Sc3ccc(C(=O)NCCN4CCCCCC4)cc3NC2=O)c1,.,45µM*,-1,.,.,.
COc1ccc(-c2nc(S(=O)(=O)c3ccc(C)cc3)c(NCc3ccccc3)o2)cc1,-2%,.,.,.,-9%,?
COc1ccc2c(c1)C(c1ccccc1OC)CC(=O)O2 (stereo not given),-12%[81.3 µM],0%,-1,.,-7%[81.3 µM],?
CC(=O)Oc1ccc(-c2csc(Nc3ccc(S(N)(=O)=O)cc3)n2)cc1,11%[2.34 µM],9%,4,?,12%[2.34 µM],0%
Cc1noc(C)c1CSc1nnc(-c2ccccc2)n1Cc1ccco1,?,?,5,-3%,-3%,-6%
O=[N+]([O-])c1ccc(COc2cccc(CNc3ccc(F)cc3)c2)cc1,12%,-1%,-9,-3%,?,?
CCNc1ncc2nc(-c3ccc(OC)cc3)c(=O)n(CCC#N)c2n1,.,-2%,8,.,.,.
CC(CNc1ccccc1O)C(=O)O (stereo not given),?,50µM*,-11,?,?,28µM*
CC(C)NS(=O)(=O)c1ccc(CCC(=O)N2CCC(C(N)=O)CC2)cc1,-11%,-23%,-31*,?,-27%,?
COC(=O)c1nc2ccc(N3CCOCC3)cc2c(C)c1C(=O)OC,3%,1%,-51*,-10%,2%,?
CC(=O)Nc1ccc2sc(C)nc2c1,-1%,3%,-1,4%,-6%,-9%

# Screens: PubChem BioAssay, National Center for Advancing Translational Sciences (NCATS)
